An excerpt weighted towards active compounds, which were near 2.7% of everything screened.
ClpP mod – qHTS Assay for Activators of ClpP | purified B. subtilis ClpP, FRET peptide cleavage, 20 min | Potency, µM (titrated, usually from 57.5 µM), for the others: at the top dose activity change, negative = active | AID 651965, 2013 | ATP-dependent Clp protease proteolytic subunit (Bacillus subtilis (strain 168)), P80244 | actives 1.9% (n = 340,000); active = well fitted falling curve with a large enough effect; inconclusive = small, poorly fitted or top-dose-only effect; inactive = no such curve, though single readings can be large or run the other way; also: potency is read from the fitted curve at half-maximal effect; the source files actives as falling curves though it sought activators and does not explain the sign; nearly all actives have a fitted effect of over 65% in size
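ClpP 10 microg/mL final, pH 8 Tris/KCl buffer with BSA, glycerol, Tween-20; compound pinned in; FRET-FV substrate; RT 20 min; Ex320/Em430; ΔFRET vs ADEP 5.8 microM, DMSO, no enzyme.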
RXFP1 antagonist – RXFP1 (human) relaxin receptor antagonism; HEK293-RXFP1, relaxin-stimulated cAMP HTRF, 30 min; active compounds read low; activity change, negative = inhibition, % at 57.5 µM; actives 0.59% (n = 350,000); AID 1259400;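 active = activity change of -60% or lower, but not beyond a set lower limit; inconclusive = change between -60% and -40%, or beyond the set limit; inactive = change above -40%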; also: % is scaled to controls: 0 for no effect and ±100 for the full control effect
Target sequence (Q9HBX9 whole entry, looked up): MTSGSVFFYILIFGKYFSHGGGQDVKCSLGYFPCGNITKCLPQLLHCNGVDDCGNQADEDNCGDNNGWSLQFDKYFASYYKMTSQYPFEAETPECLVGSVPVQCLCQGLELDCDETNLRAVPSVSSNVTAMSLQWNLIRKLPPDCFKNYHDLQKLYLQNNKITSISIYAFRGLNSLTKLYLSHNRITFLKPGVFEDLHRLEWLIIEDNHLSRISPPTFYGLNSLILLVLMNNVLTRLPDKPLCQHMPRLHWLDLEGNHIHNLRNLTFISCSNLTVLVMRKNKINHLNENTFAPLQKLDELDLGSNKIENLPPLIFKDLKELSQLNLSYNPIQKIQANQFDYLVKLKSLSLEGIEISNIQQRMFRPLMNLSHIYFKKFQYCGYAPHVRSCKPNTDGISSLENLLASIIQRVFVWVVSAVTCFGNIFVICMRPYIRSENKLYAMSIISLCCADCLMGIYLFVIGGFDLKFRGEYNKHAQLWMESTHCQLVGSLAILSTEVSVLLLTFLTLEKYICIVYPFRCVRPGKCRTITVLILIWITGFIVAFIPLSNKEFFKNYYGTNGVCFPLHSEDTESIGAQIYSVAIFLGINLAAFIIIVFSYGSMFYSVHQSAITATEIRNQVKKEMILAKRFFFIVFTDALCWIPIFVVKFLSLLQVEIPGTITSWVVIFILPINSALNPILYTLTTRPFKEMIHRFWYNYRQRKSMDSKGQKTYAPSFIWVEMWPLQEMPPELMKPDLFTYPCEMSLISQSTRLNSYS
RXFP1 agonist – activates the human relaxin receptor RXFP1; Q9HBX9; HEK293T-RXFP1 cAMP TR-FRET, 30 min; response scale: percent of porcine relaxin response, buffer zero; actives 0.3% (n = 370,000); Potency, µM (titrated, usually from 57.5 µM), without a hit: at the top dose activation, usual class: activators; active = well fitted activation curve with a large enough effect; inconclusive = small, poorly fitted or top-dose-only effect; also: potency is read from the fitted curve at half-maximal effect; % is scaled to controls: 0 for no effect and ±100 for the full control effect; nearly all actives have a fitted effect of over 60% in size
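HEK293 cells stably expressing RXFP1, treated 30 min at 37C with compounds plus PDE4 inhibitor Ro 20174; cAMP measured by HTRF TR-FRET. Normalized to buffer and 29 nM porcine relaxin; EC50 by Hill fit.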
gsp antag – gsp mutant antagonism; gsp-mutant cells, cAMP HTRF, 30 min; Potency, µM (titrated, usually from 76.9 µM), without a hit: top-dose activity change, negative = inhibition, usual class: inhibitors; actives 0.4% (n = 340,000); calls by dose curve; cell line not stated here;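 also: intracellular cAMP measured with PDE inhibitor Ro 20-1724 present during compound exposure; potency is read from the fitted curve at half-maximal effect; % is scaled to controls: 0 for no effect and ±100 for the full control effect; nearly all actives have a fitted effect of over 65% in size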
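Cells in G418 medium, seeded 16-24 h, 37C; buffer exchange to DPBS + 1 mM CaCl2, 0.5 mM MgCl2, 0.05% BSA; cpds in DMSO + […] (300 uM stock), 30 min 37C; HTRF cAMP detection.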
pAkt inh – inhibitors of Akt phosphorylation | Neuro2A IGF-stimulated pAkt S473 HTRF, 20 min; active compounds read low | activity change, % for hits at 50 µM | actives 0.32% (n = 360,000) | AID 651550; in the data active = activity change below about -80%; inconclusive = mostly about -51% to -80%; also: % is scaled to controls: 0 for no effect and ±100 for the full control effect
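Neuro2A cells (4,500/well, DMEM with 0.5% FBS) were treated with compound at a single 50 µM final concentration, stimulated with 6 nM IGF for 20 min at 37 °C, and lysed. Phospho-Akt Ser473 was read by HTRF as 665/615 ratio ×10^4.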
gsp ag – agonists of gsp mutant (McCune-Albright syndrome); gsp mutant cells, cAMP HTRF, 30 min; actives 0.13% (n = 340,000); AID 624287; Potency, µM (top dose mostly 76.9 µM), without a hit: at the top dose activation (cAMP increase), actives largely listed as activators; active = well fitted activation curve with a large enough effect; inconclusive = small, poorly fitted or top-dose-only effect, or another doubt; inactive = no such curve, though single readings can be large or run the other way; cell line not stated here;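 also: phosphodiesterase inhibitor Ro 20-1724 added with compounds to block cAMP breakdown; potency is read from the fitted curve at half-maximal effect; nearly all actives have a fitted effect of over 60% in size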
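Cells in DMEM/10% FBS with G418 were pretreated with compounds in DMSO plus […] (300 uM stock) for 30 min at 37C. cAMP was measured by HTRF (cAMP-d2 plus anti-cAMP antibody-K) after 30 min at room temperature.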
* marks the source's active call; other numbers are inactive results; ! = not confirmed by another sample; [ ] = another dose, or the depositor's remark.

Results for O=C(Nn1cnnc1)c1cc2cc(Br)ccc2oc1=O ?
ClpP mod: -2%; RXFP1 antagonist: 11; RXFP1 agonist: 1%; gsp antag: 3%; pAkt inh: -93%*; gsp ag: inconclusive

Results for CCOC(=O)C1CCN(C(=O)CN2C(=O)C(C(C)C)Oc3ccccc32)CC1 (configuration not stated) ?
ClpP mod: 3.5µM*; RXFP1 antagonist: 2; RXFP1 agonist: 0%; gsp antag: 4%; pAkt inh: inactive; gsp ag: -5%[15.4 µM]

Results for Nc1ncnc2c1ncn2[C@@H]1O[C@H](COP(=O)(O)O)[C@@H](O)[C@H]1O ?
ClpP mod: -1%; RXFP1 antagonist: 16; RXFP1 agonist: inconclusive; gsp antag: 3%; pAkt inh: inactive

How did COc1ccc(C(C)=O)cc1CSc1nc(Nc2ccc(F)c(F)c2)c2ccccc2n1 do in these assays?
ClpP mod: -13%; RXFP1 antagonist: 7; RXFP1 agonist: 6%

What do the screens show for `COc1cc(/C=C2\CCC/C(=C\c3ccc(O)c(OC)c3)C2=O)ccc1O`?
ClpP mod: -1%; RXFP1 antagonist: -69*; RXFP1 agonist: 0%; gsp antag: inconclusive; pAkt inh: inactive; gsp ag: -26%

What do the screens show for `CCOC(=O)c1c(-c2ccc(F)cc2)cn2ccccc12`?
ClpP mod: 10µM*; RXFP1 antagonist: -11; RXFP1 agonist: -1%; gsp antag: 5%; pAkt inh: inactive; gsp ag: -25%

How did COCCNC(=O)C1(C)CCCN(C(=O)c2cccc(OC(F)(F)F)c2)C1 (configuration not stated) do in these assays?
ClpP mod: 2%; pAkt inh: inactive

What do the screens show for `O=C1c2ccccc2C(=O)N1CCOc1ccccc1Br`?
ClpP mod: 0%; RXFP1 antagonist: -5; RXFP1 agonist: 0%; gsp antag: -5%; pAkt inh: inactive; gsp ag: 3.5µM*

How did CCN(N=O)c1ccc(/C=C2\C=Cc3ccccc32)cc1 do in these assays?
ClpP mod: 0%

What do the screens show for `Nc1ncnc2c1ncn2[C@@H]1O[C@H](COS(=O)(=O)O)[C@@H](O)[C@H]1O`?
ClpP mod: 2%; RXFP1 agonist: 7.1µM*; gsp antag: 37%; pAkt inh: inactive

How did O=C1[C@@H](c2ccccc2)CC[C@@H]2C=CC[C@H]3CCN1[C@@H]32 do in these assays?
ClpP mod: 2%; pAkt inh: inactive

How did CN(Cc1ccc(-n2cccn2)cc1)C(=O)c1cnn2c1NC(c1ccco1)CC2C(F)(F)F (configuration not stated) do in these assays?
ClpP mod: 0%; RXFP1 agonist: 3%; gsp antag: 32µM*; pAkt inh: inactive; gsp ag: 0%

Results for COc1ccc(N(Cc2cccs2)C(=O)c2ccc(OCC(C)C)cc2)cc1 ?
ClpP mod: 0%; RXFP1 antagonist: inconclusive; RXFP1 agonist: -4%

How did S=c1[nH]nc(-c2cc3ccccc3o2)n1Cc1ccccc1 do in these assays?
ClpP mod: 3.2µM*; RXFP1 antagonist: -11; RXFP1 agonist: 9%; gsp antag: inconclusive; pAkt inh: inactive; gsp ag: 24%

How did CCn1c(SCC(=O)N2CCCC2)nc2c1c(=O)n(C)c(=O)n2C do in these assays?
ClpP mod: -1%; RXFP1 antagonist: -5; RXFP1 agonist: 16%; gsp antag: 15%; pAkt inh: inactive; gsp ag: 8.9µM*

Results for CCN(CC)C(=O)C1CCCN(Cc2ccccc2)C1 (configuration not stated) ?
ClpP mod: 1%; RXFP1 antagonist: -2; RXFP1 agonist: 1%; gsp antag: 4%; pAkt inh: inactive; gsp ag: -16%

Results for CC(Oc1ccccc1F)C(=O)Nc1ccc(-c2nc3ccccc3s2)cc1 (configuration not stated) ?
ClpP mod: 3.2µM*; RXFP1 agonist: 0%

Results for COc1ccc2[nH]c(=O)c(CN(CCN(C)C)C(=O)NCc3ccccc3)cc2c1 ?
ClpP mod: 25µM*; RXFP1 antagonist: -5; RXFP1 agonist: 1%; gsp antag: 10%; pAkt inh: inactive; gsp ag: 1%

How did CC(=O)Nc1ccc(/C=C/C(=O)c2ccc(-n3nncc3-c3ccccc3)cc2)cc1 do in these assays?
ClpP mod: -8%

How did COCOc1cccc(CN2CCC2(C)C(=O)Nc2ccc3c(c2)OCO3)c1 (configuration not stated) do in these assays?
ClpP mod: 0%; pAkt inh: inactive

How did C=CCNC(=O)/C(C#N)=C/c1ccc(SC)cc1 do in these assays?
ClpP mod: 25µM*; RXFP1 antagonist: 4; RXFP1 agonist: 1%; gsp antag: 7%; pAkt inh: inactive; gsp ag: 4%[15.4 µM]

Results for CC(=O)N1CCN(C(=O)c2ccc(S(=O)(=O)Nc3cccc(C(F)(F)F)c3)cc2)CC1 ?
RXFP1 antagonist: 7; RXFP1 agonist: 0%; gsp antag: inconclusive; pAkt inh: inactive; gsp ag: 11%[15.4 µM]

What do the screens show for `CCN(CC(=O)Nc1ccc(NC(C)=O)cc1)C(=O)c1ccc(=O)n(C)n1`?
ClpP mod: 1%; RXFP1 antagonist: -7; RXFP1 agonist: 2%; gsp antag: 18%; pAkt inh: inactive; gsp ag: 13%

Results for CCOC(=O)c1c(N)c(C#N)c2n1CCCC2 ?
ClpP mod: 32µM*; RXFP1 antagonist: -5; RXFP1 agonist: 6%; gsp antag: 10%; pAkt inh: inactive; gsp ag: -21%

What do the screens show for `CC1CCN(c2ncnc3c2nnn3C)CC1`?
ClpP mod: 2%; RXFP1 antagonist: -1; RXFP1 agonist: 22%

What do the screens show for `O=C(O[C@H]1[C@H](Cc2ccccc2)NS(=O)(=O)[C@H]2C[C@@H]3C=C[C@]12O3)c1ccccc1Br`?
ClpP mod: 2%

Results for Cn1c(SCC(=O)Nc2ccc(NC(=O)c3ccccc3F)cc2)nnc1-c1ccncc1 ?
RXFP1 antagonist: 3; RXFP1 agonist: 23%; gsp antag: 50µM*; pAkt inh: inactive; gsp ag: 6%[15.4 µM]

How did Cc1nc(S/C(=C/c2ccc(-c3cc(Cl)ccc3C)o2)C(=O)O)n[nH]1 do in these assays?
ClpP mod: 0%; RXFP1 antagonist: -10; RXFP1 agonist: 0%; gsp antag: 28µM*; pAkt inh: inactive; gsp ag: -25%

Screens from PubChem.
